Laboratory results: PubChem BioAssay (EPA / NIEHS)
“And” between values parts separate entries of the source, which are not always exact repeats. Equal entries are not always repeated. Some structures have more than one record in an assay (separate samples or runs), and their calls can disagree. The source made the active and inactive calls. How the source made its calls: active means hit-call score of the fitted dose curve at least 0.9, where 1 is the maximum; inactive means score below 0.9.

Read-out: Vascular cell adhesion molecule 1 (VCAM1), VCAM1 (gene 7412)
Assay: BSK_hDFCGF_VCAM1: BioMAP Diversity Plus: hDFCGF Assay for Vascular cell adhesion molecule 1 (VCAM1) Biomarker Activity (AID 2283065)
Conditions: primary human foreskin fibroblasts; actives raise or lower the signal
Experimental: BSK_hDFCGF is a cell-based, multiplexed-readout assay that uses foreskin fibroblast, a human skin primary cell, with measurements taken at 24 hours after chemical dosing in a 96-well plate.BSK_hDFCGF_VCAM1 is an assay component measured in the BSK_hDFCGF assay. It measures VCAM-1 antibody related to regulation of gene expression using ELISA technology.Data from the assay component BSK_hDFCGF_VCAM1 was analyzed into 1 assay endpoint. This assay endpoint, BSK_hDFCGF_VCAM1, was analyzed with bidirectional fitting relative to DMSO as the negative control and baseline of activity. Using a type of binding reporter, gain or loss-of-signal activity can be used to understand changes in the signaling as they relate to the gene VCAM1. Furthermore, this assay endpoint can be referred to as a primary readout, because this assay has produced multiple assay endpoints where this one serves a signaling function. To generalize the intended target to other relatable targets, this assay endpoint is annotated to the cell adhesion molecules intended target family, where the subfamily is Immunoglobulin CAM.
The levels of cell surface (or secreted, indicated by the prefix "s") biomarker endpoints were measured by ELISA. Overt cytotoxicity to cells in confluent adherent cultures (all systems other than the BT system) was assessed by measuring total protein levels using sulforhodamine B (SRB) staining in parallel cultures at the time of biomarker measurements, indicated as SRB endpoints. For proliferation assays for adherent cell types, individual cell types are cultured at sub-confluence and relative cell numbers quantified by SRB staining at time points optimized for each system (48 h: 3C and CASM3C systems; 72 h: BT and HDF3CGF systems; 96 h: SAg system). SRB was performed by staining cells with 0.1% SRB after fixation with 10% TCA and reading wells at 560 nm.Viability and proliferation of PBMC (T cells) was quantified by Alamar Blue reduction for the SAg and BT systems. For PBMC viability (referred to as PBMC Cytotoxicity within the assay endpoint names), cells were plated (75,000/well in a 96-well plate) and then chemical samples added for 1 h before addition of activators, SEB and TSST-1 (20 ng/mL final concentration each). Cells were incubated for 90 h. Then, Alamar Blue (20 uL/well) (Invitrogen, Cat DAL1100) was added for 6 h, and the plates were read with a fluorescence microplate reader at 546/580 nm (excitation/emission). For PBMC proliferation, cells were plated and activated as above but incubated for only 16 h prior to addition of Alamar Blue. Plates were read after 6 h.

SMILES | outcome | AC50
O=P(O)(O)CCC(F)(F)C(F)(F)C(F)(F)C(F)(F)C(F)(F)C(F)(F)C(F)(F)C(F)(F)F | inactive | –
OCC(F)(F)C(F)(F)C(F)(F)C(F)(F)C(F)(F)C(F)(F)C(F)(F)C(F)(F)C(F)(F)C(F)(F)C(F)(F)F | inactive | 0.189 µM (active)
COc1cccc(O)c1 | inactive | –
C[C@]12CC[C@@H]3c4ccc(O)cc4CC[C@H]3[C@@H]1C[C@@H](O)[C@@H]2O | inactive | –
O=C(NO)c1ccccc1 | inactive | –
CN(Cc1cnc2nc(N)nc(N)c2n1)c1ccc(C(=O)N[C@@H](CCC(=O)O)C(=O)O)cc1 | inactive | –
CCCCCCCCCCCC | – | 8.36 µM (active) and 7.77 µM (active)
COc1cc(OC)nc(NC(=O)NS(=O)(=O)Nc2ccccc2C(=O)N(C)C)n1 | inactive | –
C=CC(C)(CCC=C(C)C)OC(C)=O (stereo not given) | inactive | –
NC(=NCCCCCCN=C(N)/N=C(\N)Nc1ccc(Cl)cc1)/N=C(\N)Nc1ccc(Cl)cc1 | – | 5.46 µM (active)
CC[N+](CC)(CC)Cc1ccccc1 | inactive | –
OCCN1CN(CCO)CN(CCO)C1 | – | 15.5 µM (active)
CCCCC(CC)C(=O)O (stereo not given) | inactive | –
O=C(O)CCC(F)(F)C(F)(F)C(F)(F)C(F)(F)C(F)(F)C(F)(F)F | inactive | –
CN(CCO)S(=O)(=O)C(F)(F)C(F)(F)C(F)(F)C(F)(F)C(F)(F)C(F)(F)C(F)(F)C(F)(F)F | inactive | –
CC(=O)Nc1ccc(O)cc1 | inactive | –
COC1=CC(=O)C[C@@H](C)[C@]12Oc1c(Cl)c(OC)cc(OC)c1C2=O | inactive | –
OCC(CO)(CBr)CBr | inactive | –
CCCCC=O | inactive | –

SMILES | outcome | AC50
O=C(c1ccccc1)c1ccccc1 | inactive | –
O=S(=O)(O)C(F)(F)C(F)(F)C(F)(F)C(F)(F)C(F)(F)C(F)(F)C(F)(F)C(F)(F)C(F)(F)C(F)(F)F | inactive | 0.201 µM (active)
CCCCCCCCCCCCCCC | inactive | –
Cc1[nH]nc2c1N=C(c1ccccc1Cl)c1cc([N+](=O)[O-])ccc1N2 | inactive | –
CCCCC(CC)C(=O)OCCOCCOCCOCCOC(=O)C(CC)CCCC (stereo not given) | inactive | –
Cc1ccc(C(=O)c2ccccc2)cc1 | – | 30.5 µM (active)
Oc1cc2ccccc2cc1O | inactive | –
CN(C)c1ccc(C(=C2C=CC(=[N+](C)C)C=C2)c2ccccc2)cc1 | – | 0.0134 µM (active)
Cc1cccc2c1ccc1ccccc12 | inactive | –
Oc1ccc(Cc2ccccc2O)cc1 | inactive | –
CCCCCCCCCCCCOS(=O)(=O)O | – | 29.3 µM (active)
CCCCc1oc2ccccc2c1C(=O)c1cc(I)c(OCCN(CC)CC)c(I)c1 | – | 8.94 µM (active)
COCN(COC)c1nc(N(COC)COC)nc(N(COC)COC)n1 | inactive | –
O=C(CCCN1CCC(O)(c2ccc(Cl)cc2)CC1)c1ccc(F)cc1 | inactive | –
C=COC(=O)C(C)(C)CCCCCC | – | 30.2 µM (active)
O=C(NCc1ncc(C(F)(F)F)cc1Cl)c1c(Cl)cccc1Cl | inactive | –
O=C1OC2(c3ccccc31)c1cc(I)c(O)c(I)c1Oc1c2cc(I)c(O)c1I | – | 12 µM (active)
CCCCCc1ccc(O)cc1 | – | 15.2 µM (active)
C=CC(=O)OCCC(F)(F)C(F)(F)C(F)(F)C(F)(F)C(F)(F)C(F)(F)C(F)(F)C(F)(F)F | inactive | –
